# Test results: article PMC11995724, “Antibiotic target discovery by integrated phenotypic and activity-based profiling of electrophilic fragments” (Cell chemical biology, 2025)
# Hit rate of the full screen: of about 3,200 compounds, about 110 (3.4%) showed an effect of 50% or more. The entries come from a sample that favours strong results as a whole.
# System: T1, V. cholerae SAD30
# T1 construct: SAD30
# Parameters: species or system S. aureus MSSA476 (TSB) or V. cholerae SAD30 (LB); 384-well bacterial growth screen at 25 uM, OD600 relative to DMSO control
# Settings: relative growth, OD600, LB; 25 µM; inhibitor
row,SMILES,% of control remaining [%]
1,"Cc1ccc(C)c(N2C(=O)C=CC2=O)c1 [10-F13, 1-(2,5-dimethylphenyl)-2,5-dihydro-1H-pyrrole-2,5-dione]",31.3267
2,"CC(Cl)C(=O)N1N=C(c2ccc(Cl)cc2)CC1c1ccco1 (stereo not drawn) [5-H18, 2-chloro-1-[3-(4-chlorophenyl)-5-(furan-2-yl)-4,5-dihydro-1H-pyrazol-1-yl]propan-1-one]",49.4273
3,"C=CC(=O)NCc1cnc(-c2ccc(C(F)(F)F)cc2)s1 [1-C13, N-({2-[4-(trifluoromethyl)phenyl]-1,3-thiazol-5-yl}methyl)prop-2-enamide]",68.9088
4,"Cc1ccccc1NC(=O)C(C#N)=Cc1cc2c(cc1[N+](=O)[O-])OCO2 [9-P11, 2-cyano-N-(2-methylphenyl)-3-(6-nitro-1,3-dioxaindan-5-yl)prop-2-enamide]",84.5003
5,"O=C(CCl)Cc1cc(Cl)cc(Cl)c1 [10-I15, 1-chloro-3-(3,5-dichlorophenyl)propan-2-one]",20.7286
6,"C=CC(=O)N1CCCCC(S(C)(=O)=O)C1 (stereo not drawn) [2-E17, 1-(3-methanesulfonylazepan-1-yl)prop-2-en-1-one]",92.6662
7,"COc1cc(Cl)c(C)cc1NC(=O)C(C)Cl (stereo not drawn) [6-C15, 2-chloro-N-(4-chloro-2-methoxy-5-methylphenyl)propanamide]",86.6054
8,"Cc1cc(C(=O)CCl)co1 [10-A13, 2-chloro-1-(5-methylfuran-3-yl)ethan-1-one]",114.397
9,"CC(NC(=O)CCl)C(=O)N1CCS(=O)(=O)CC1 (stereo not drawn) [5-K14, 2-chloro-N-[1-(1,1-dioxo-1lambda6-thiomorpholin-4-yl)-1-oxopropan-2-yl]acetamide]",88.7675
10,"CCOC=C(C#N)C(=O)N1CCN(S(=O)(=O)c2cc[nH]n2)CC1 [9-D06, 3-ethoxy-2-[4-(1H-pyrazole-3-sulfonyl)piperazine-1-carbonyl]prop-2-enenitrile]",86.1319
11,"Cc1ccc2nc(-c3ccc(N4C(=O)C=CC4=O)cc3)sc2c1 [10-K18, 1-[4-(6-methyl-1,3-benzothiazol-2-yl)phenyl]-2,5-dihydro-1H-pyrrole-2,5-dione]",99.1233
12,"O=C(CCl)N(Cc1nc(C2CCCCCC2)no1)C1CC1 [7-B16, 2-chloro-N-[(3-cycloheptyl-1,2,4-oxadiazol-5-yl)methyl]-N-cyclopropylacetamide]",80.2247
13,"CC(Cl)C(=O)Nc1ccccc1Sc1ccccc1 (stereo not drawn) [6-H10, 2-chloro-N-[2-(phenylsulfanyl)phenyl]propanamide]",56.4224
14,"Cc1ccc(C(=O)c2c(NC(=O)CCl)sc3c2CCCC3)cc1 [6-A12, 2-chloro-N-[3-(4-methylbenzoyl)-4,5,6,7-tetrahydro-1-benzothiophen-2-yl]acetamide]",94.644
15,"C=CC(=O)N1CCC(C(=O)NCCC2(O)CCCOC2)CC1 (stereo not drawn) [2-B04, N-[2-(3-hydroxyoxan-3-yl)ethyl]-1-(prop-2-enoyl)piperidine-4-carboxamide]",101.004
16,"O=C(CCl)Nc1ccccc1F [4-M16, 2-chloro-N-(2-fluorophenyl)acetamide]",98.3394
17,"O=C(c1ccccc1)c1cc(Cl)ccc1N1C(=O)C=CC1=O [10-M16, 1-(2-benzoyl-4-chlorophenyl)-2,5-dihydro-1H-pyrrole-2,5-dione]",57.9778
18,"O=C(CCl)c1ccc(O)cc1O [10-C14, 2-chloro-1-(2,4-dihydroxyphenyl)ethan-1-one]",100.682
19,"Cc1cc(C(=O)CCl)c(C)n1-c1cccc([N+](=O)[O-])c1 [10-B16, 2-chloro-1-[2,5-dimethyl-1-(3-nitrophenyl)-1H-pyrrol-3-yl]ethan-1-one]",67.329
20,"O=C(CCl)c1sccc1Cl [10-K11, 2-chloro-1-(3-chlorothiophen-2-yl)ethan-1-one]",0
21,"N#CC(=Cc1cc([N+](=O)[O-])ccc1Cl)C(N)=O [8-F21, 3-(2-chloro-5-nitrophenyl)-2-cyanoprop-2-enamide]",76.0707
22,"Cc1cc(CO[C@H]2CC[C@H](NC(=O)CCl)CC2)on1 [6-K19, 2-chloro-N-[(1r,4r)-4-[(3-methyl-1,2-oxazol-5-yl)methoxy]cyclohexyl]acetamide]",92.9756
23,"Cc1ccc(-n2c(C)cc(C(=O)CCl)c2C)cc1F [10-C06, 2-chloro-1-[1-(3-fluoro-4-methylphenyl)-2,5-dimethyl-1H-pyrrol-3-yl]ethan-1-one]",94.9153
24,"COc1ccc([N+](=O)[O-])cc1NC(=O)CCl [4-P17, 2-chloro-N-(2-methoxy-5-nitrophenyl)acetamide]",111.969
25,"C=CC(=O)N1CCC(C(=O)NC2CCCc3cc(F)ccc32)CC1 (stereo not drawn) [2-K18, N-(6-fluoro-1,2,3,4-tetrahydronaphthalen-1-yl)-1-(prop-2-enoyl)piperidine-4-carboxamide]",78.153
26,"C=CC(=O)N1CCC(C(=O)N[C@]2(C(=O)OC)CC[C@@H](C)CC2)CC1 [3-E17, methyl (1r,4r)-4-methyl-1-[1-(prop-2-enoyl)piperidine-4-amido]cyclohexane-1-carboxylate]",101.088
27,"CN(Cc1ccccc1)S(=O)(=O)c1ccc(NC(=O)CCl)cc1 [5-K08, N-{4-[benzyl(methyl)sulfamoyl]phenyl}-2-chloroacetamide]",97.1735
28,"COc1ccc(OC)c(N2C(=O)C=CC2=O)c1 [10-N15, 1-(2,5-dimethoxyphenyl)-2,5-dihydro-1H-pyrrole-2,5-dione]",24.7808
29,"Cc1cccc(NC(=O)NC(=O)CCl)c1C [4-D21, 3-(2-chloroacetyl)-1-(2,3-dimethylphenyl)urea]",104.033
30,"CN(Cc1ccc(N(C)C)cc1)C(=O)CCl.Cl [5-F06, 2-chloro-N-{[4-(dimethylamino)phenyl]methyl}-N-methylacetamide hydrochloride]",92.298
